Experiment [1] in a line: AP1 Signaling Pathway (AID 357). Also: % is scaled to controls: 0 for no effect and ±100 for the full control effect. In outline:
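AP-1-bla ME-180 cells with beta-lactamase reporter under AP-1 response element, stimulated with EC50 EGF; compounds titrated, 5 hours at 37 degrees Celsius. CCF4 read at 460/530 nm ratio; positive and negative modulators judged by AC50.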

Experiment [2] can be described thus: NFAT Signaling Pathway (AID 444).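 Also: carbachol stimulus at about its EC50 of 1 µM final; % is scaled to controls: 0 for no effect and ±100 for the full control effect.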 To be noted: Jurkat NFAT-bla M1, carbachol, beta-lactamase ratio, 5 h. In outline:
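Jurkat cells with NFAT-driven β-lactamase reporter and co-expressed M1 receptor, stimulated with carbachol (final 1 uM, ~EC50), compound titration, 5 h at 37 °C. CCF4 loaded 1 h at RT; 460/530 nm ratio gave %activity and AC50.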

Experiment [3] can be described thus: Stat Signaling Pathway (AID 446).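 Also: ME-180 cervical cancer cells given 40 pM IL-6 alongside compound; SIE-controlled beta-lactamase reporter measured as 460/530 nm FRET emission ratio; % is scaled to controls: 0 for no effect and ±100 for the full control effect.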 The method, boiled down:
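FRET read-out (405 nm excitation, 460/530 nm emission) of a beta-lactamase reporter under a STAT-inducible element in ME-180 cervical carcinoma cells. Cells with compound receive 40 pM IL-6 for 5 h. Values are normalised to AC90 stimulation and AC90 JAK-inhibitor controls.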

The target in experiment [4] is Mitogen-activated protein kinase 10 (Mus musculus) (UniProt Q61831). Description: JNK3 AlphaScreen Assay (AID 530).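 Also: kinase came from lysate of stimulated human HepG2 cells; signal reports phosphorylation of biotinylated GST-cJun 1-79 at Ser73 with 10 µM ATP; % is scaled to controls: 0 for no effect and ±100 for the full control effect.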 The method, boiled down:
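HepG2 lysate (IL-1b/TNFa pre-activated) + biotin-GST-cJun 1-79 + anti-pSer73 cJun; cpd titration, 15 min RT; ATP 10 uM start; Tris pH 7.6, MgCl2, DTT, vanadate; beads in EDTA buffer; AlphaScreen.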
On the technique in general: In Alpha technology, singlet oxygen from a donor bead excites a nearby acceptor bead.

For experiment [5], the target named is 3',5'-cyclic-AMP phosphodiesterase 4B (Homo sapiens) (UniProt Q07343). Description: qHTS Assay for Inhibitors of PDE-IV (AID 607; active = well fitted activation curve with a large enough effect in the main read-out, with a control signal flat, not every such curve was filed as active; also: % of control where 0% means no effect). In outline:
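Cell-based read-out of cAMP via a modified cyclic nucleotide-gated channel and membrane potential dye (535/590 nm) in HEK293 cells expressing PDE4 endogenously. Compounds tested up to 22.9 uM final; 100 uM RO 20-1724 reference.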
(In general: qHTS replaces the single test concentration by a dilution series.)

Experiment [6] can be described thus: qHTS Assay for Lipid Storage Modulators (AID 1519; calls by dose curve). The note with it: Drosophila S3 cells, BODIPY lipid droplet/cell ratio, laser cytometry, cells loaded with oleic acid. In outline:
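Cells seeded at 5,000 per well were treated with compounds over a concentration series and loaded with oleic acid (400 uM, as added). Lipid droplet fluorescence (488 nm excitation, 500-530 nm channel) was read by laser-scanning cytometry and normalized to 20 uM Triacsin C.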

Experiment [7] has as its target Glucocorticoid receptor (Homo sapiens) (UniProt P04150). As to the kind of experiment: GR-GFP Redistribution (AID 450;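 active = compounds whose dose series gives a full or clear partial fitted curve of increased nuclear translocation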; also: potency is read from the fitted curve at half-maximal effect). The note with it: U2OS GR-GFP nuclear translocation, laser cytometry, 2 h.
The target is the same in experiment [8]. Description: GR-EFC Redistribution (AID 451; calls by dose curve; also: potency is read from the fitted curve at half-maximal effect). To be noted: CHO-K1 GR-EFC translocation, beta-gal luminescence, 2 h. The method, boiled down: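 CHO-K1 cells expressing nuclear EA and GR-ED fragments of b-gal; compounds titrated up to 46 uM final, 2 h at 37 C. GR nuclear translocation read as complemented b-gal luminescence after 1 h RT detection.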
Experiment [9] concerns the target Ubiquitin carboxyl-terminal hydrolase 1 (Homo sapiens) (UniProt O94782). As to the kind of experiment: Inhibitors of USP1/UAF1: Pilot qHTS (AID 504865; active = well fitted inhibition curve with a large enough effect;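 also: rhodamine fluorescence freed from ubiquitin-rhodamine substrate followed over time; top concentration of the series differs between compounds; % is scaled to controls: 0 for no effect and ±100 for the full control effect; nearly all actives have a fitted effect of over 35% in size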). The method, boiled down: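 In 50mM HEPES pH 7.8 containing 0.5mM EDTA, 1mM TCEP, 0.1 mg/ml BSA and 0.01% Tween-20, 1nM USP1/UAF1 is exposed to compound for 15 min, then Ub-Rho (150nM final) is added and fluorescence is read over time.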

[10] abbreviates: measured here: cell count channel max response.
The mark [11] stands for this setting: measured here: lipid channel max response.

Results filed as inconclusive are left out. Calls of active or inactive are those of the source. Unless noted, calls follow the shape of the dose curve; as a rule, active = well fitted curve in either direction with a large enough effect (not every such curve was filed as active); inconclusive = small, poorly fitted or top-dose-only effect, or another doubt; inactive = flat fitted curve, though single readings scatter.

Chain of 3',5'-cyclic-AMP phosphodiesterase 4B (Homo sapiens) (Q07343 whole entry, looked up): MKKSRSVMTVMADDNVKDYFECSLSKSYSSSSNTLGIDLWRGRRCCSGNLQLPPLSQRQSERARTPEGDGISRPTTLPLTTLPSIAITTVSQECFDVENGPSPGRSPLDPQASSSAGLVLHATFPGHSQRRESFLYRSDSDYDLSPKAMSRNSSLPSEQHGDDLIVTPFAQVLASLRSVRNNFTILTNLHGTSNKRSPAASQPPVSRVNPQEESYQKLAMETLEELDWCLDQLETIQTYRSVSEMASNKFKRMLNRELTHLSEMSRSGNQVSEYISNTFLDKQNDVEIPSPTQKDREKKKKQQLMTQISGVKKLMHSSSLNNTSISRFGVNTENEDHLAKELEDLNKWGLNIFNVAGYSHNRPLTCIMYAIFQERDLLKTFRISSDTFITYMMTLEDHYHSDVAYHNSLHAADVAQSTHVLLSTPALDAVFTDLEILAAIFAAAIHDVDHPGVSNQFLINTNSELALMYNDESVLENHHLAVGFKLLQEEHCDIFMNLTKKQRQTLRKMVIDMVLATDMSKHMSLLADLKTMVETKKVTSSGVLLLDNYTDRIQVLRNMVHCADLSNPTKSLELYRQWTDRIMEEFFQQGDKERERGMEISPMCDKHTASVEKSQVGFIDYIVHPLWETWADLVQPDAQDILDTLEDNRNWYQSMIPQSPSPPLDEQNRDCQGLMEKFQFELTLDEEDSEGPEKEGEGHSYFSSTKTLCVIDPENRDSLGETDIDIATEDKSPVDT
Chain of Glucocorticoid receptor (Homo sapiens) (P04150 whole entry, looked up, the tested form may be a part): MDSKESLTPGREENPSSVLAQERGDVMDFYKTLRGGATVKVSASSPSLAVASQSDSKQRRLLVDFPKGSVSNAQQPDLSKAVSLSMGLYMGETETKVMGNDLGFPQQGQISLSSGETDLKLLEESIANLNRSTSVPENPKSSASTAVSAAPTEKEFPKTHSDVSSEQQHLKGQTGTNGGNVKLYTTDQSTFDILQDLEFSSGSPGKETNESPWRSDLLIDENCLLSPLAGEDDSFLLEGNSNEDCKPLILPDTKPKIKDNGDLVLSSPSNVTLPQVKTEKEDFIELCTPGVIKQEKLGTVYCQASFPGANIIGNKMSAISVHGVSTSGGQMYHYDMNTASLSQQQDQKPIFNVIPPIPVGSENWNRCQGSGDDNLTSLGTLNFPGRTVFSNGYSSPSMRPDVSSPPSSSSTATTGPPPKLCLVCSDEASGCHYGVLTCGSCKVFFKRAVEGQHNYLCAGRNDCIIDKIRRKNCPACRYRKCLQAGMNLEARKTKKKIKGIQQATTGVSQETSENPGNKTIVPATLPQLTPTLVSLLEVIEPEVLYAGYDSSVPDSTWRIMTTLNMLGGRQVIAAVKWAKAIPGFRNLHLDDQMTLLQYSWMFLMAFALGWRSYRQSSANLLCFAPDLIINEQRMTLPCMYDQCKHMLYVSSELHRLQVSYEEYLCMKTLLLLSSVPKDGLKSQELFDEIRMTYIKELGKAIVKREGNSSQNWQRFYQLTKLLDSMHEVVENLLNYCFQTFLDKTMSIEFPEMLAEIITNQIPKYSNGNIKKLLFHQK
Chain of Ubiquitin carboxyl-terminal hydrolase 1 (Homo sapiens) (O94782 whole entry, looked up): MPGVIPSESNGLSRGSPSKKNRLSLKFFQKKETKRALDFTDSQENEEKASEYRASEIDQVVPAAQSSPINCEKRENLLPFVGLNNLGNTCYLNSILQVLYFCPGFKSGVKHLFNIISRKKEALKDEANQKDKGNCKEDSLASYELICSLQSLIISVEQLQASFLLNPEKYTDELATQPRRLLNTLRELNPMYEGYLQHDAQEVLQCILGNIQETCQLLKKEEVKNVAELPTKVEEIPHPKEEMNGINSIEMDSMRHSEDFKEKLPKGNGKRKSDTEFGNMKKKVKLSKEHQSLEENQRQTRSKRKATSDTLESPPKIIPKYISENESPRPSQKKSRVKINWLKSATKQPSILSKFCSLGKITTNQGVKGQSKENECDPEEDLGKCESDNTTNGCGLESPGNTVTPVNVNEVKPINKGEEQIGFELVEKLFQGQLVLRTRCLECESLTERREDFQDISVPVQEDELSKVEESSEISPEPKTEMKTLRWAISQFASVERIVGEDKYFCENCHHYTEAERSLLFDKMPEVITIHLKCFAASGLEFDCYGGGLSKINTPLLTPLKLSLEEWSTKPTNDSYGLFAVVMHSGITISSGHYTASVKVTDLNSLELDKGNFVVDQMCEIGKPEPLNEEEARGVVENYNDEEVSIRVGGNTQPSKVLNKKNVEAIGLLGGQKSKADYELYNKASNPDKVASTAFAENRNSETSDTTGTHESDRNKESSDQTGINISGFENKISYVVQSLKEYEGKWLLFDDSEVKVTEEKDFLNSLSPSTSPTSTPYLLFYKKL

`C[C@H]1[C@@H](O)[C@@H](C)/C=C\C=CCC\C=C/C=C\C=C/C=C[C@@H](O[C@H]2O[C@@H](C)[C@@H](O)[C@@H](N)[C@@H]2O)C[C@@H]2O[C@@](O)(C[C@@H](O)[C@H]2C(=O)O)C[C@@H](O)[C@@H](O)CC[C@@H](O)C[C@@H](O)C[C@@H](O)CC(=O)O[C@H]1C`: the molecule was called inactive in experiment [1], in [3] and in experiment [4]. Further, the activity change, negative = inhibition was 1.26% (inactive) in experiment [2] (at 17.2 µM (top of the series)) and -0.591% (inactive) in experiment [6] (at 25.7 µM (top of the series)). Besides, the Potency result in experiment [5] is “inactive”. The max response came out at 5.63% in experiment [6] (setting [10]) and 6.3% in experiment [6] (setting [11]).
For the molecule `CC[C@H]1CN2CC[C@@H]1C[C@H]2[C@@H](O)c1ccnc2ccc(OC)cc12`, the outcome in [1], in [3] and in experiment [4] was inactive. Also, the results for the activity change, negative = inhibition in experiment [2] (at 17.2 µM (top of the series)) and in experiment [6] (at 25.7 µM (top of the series)) were -20.4% (inactive) and -3.88% (inactive), respectively. Further, the Potency in experiment [7] and in experiment [8] was > 20.6 µM (inactive) throughout. Also, the max response in experiment [6] (setting [10]) was -1.96%; in [6] (setting [11]) it was -5.46%.
For `CC(C)NC(=O)N1CCC2(CCNCC2)CC1`, the call in experiment [1], in experiment [3] and in experiment [4] was inactive. For the same molecule, the Potency result in experiment [5] was “inactive”. Also, the activity change, negative = inhibition in experiment [6] (at 57.5 µM (top of the series)) is 4% (inactive). Moreover, the max response turned out to be 1.41% in experiment [6] (setting [10]) and 7.12% in experiment [6] (setting [11]).
Regarding `c1cc(CN2CCC3(CCNCC3)CC2)ccn1`, the result in [1], in [3] and in experiment [4] was inactive. The activity change, negative = inhibition is -8.56% (inactive) in experiment [2] (at 7.69 µM (top of the series)) and 4.55% (inactive) in experiment [6] (at 57.5 µM (top of the series)). Moreover, the Potency in [8] is > 46 µM (inactive). In addition, in experiment [5], the Potency result was “inactive”. The figures for the max response in [6] (setting [10]) and in [6] (setting [11]) were 10.7% and 18.5%, respectively.
Consider `O=C(NCNC(=O)N[C@H]1C(=O)NC(=O)N1CO)N[C@H]1C(=O)NC(=O)N1CO`, for which the call in [1], in experiment [3] and in experiment [4] was inactive. Moreover, the activity change, negative = inhibition in experiment [2] (at 17.2 µM (top of the series)) was -14% (inactive); in experiment [6] (at 25.7 µM (top of the series)) it was -1.29% (inactive). In addition, the Potency in experiment [7] and in experiment [8] was > 20.6 µM (inactive) each time. Besides, the max response in [6] (setting [10]) is -9.3%; in experiment [6] (setting [11]) it was -8.35%. In addition, the Potency entry in experiment [9] is “inactive”.
Take `NC[C@H](O)c1ccc(O)cc1`: the molecule was classed as inactive in experiment [1], in [3] and in [4]. In addition, the figures for the activity change, negative = inhibition in experiment [2] (at 17.2 µM (top of the series)), in [2] (at 38 µM (top of the series)) and in [6] (at 25.7 µM (top of the series)) were 6.46% (inactive), 10.8% (inactive) and -0.0033% (inactive), respectively. Further, the Potency result in experiment [5] and in [9] was “inactive” in each case. The max response in experiment [6] (setting [10]) came to 1.62%; in experiment [6] (setting [11]), 3.81%.
